This is an account of results in PubChem BioAssay (Tox21).

Experiment [1] has as its target Androgen receptor (Homo sapiens) (UniProt P10275). Kind of experiment: qHTS assay to identify small molecule antagonists of the androgen receptor (AR) signaling pathway using the MDA cell line in the presence of 0.5 nM R1881 (AID 1259243). Further: nearly all actives have a fitted effect of over 50% in size. Further: potency means the concentration at half of the fitted maximal effect. The method, boiled down: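 Reporter cells cultured without CO2 receive test chemicals, then 0.5 nM R1881 final; after 16 hr at 37C, ONE-Glo is added and light output recorded.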
In general terms: qHTS replaces the single test concentration by a dilution series.

Experiment [2] concerns the target Estrogen receptor (Homo sapiens) (UniProt P03372). The experiment in a line: qHTS assay to identify small molecule antagonists of the estrogen receptor alpha (ER-alpha) signaling pathway using the BG1 cell line in the presence of 0.1 nM 17-beta-estradiol (AID 1259244). Further: nearly all actives have a fitted effect of over 50% in size. Further: potency means the concentration at half of the fitted maximal effect. The method, boiled down:
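Estradiol at 0.1 nM (final) stimulates the endogenous ER-alpha of VM7Luc4E2 cells carrying an ERE-driven luciferase; compounds are co-incubated 22 h at 37C and luciferase output quantified by luminescence.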

Experiment [3] is described as follows: qHTS assay to identify small molecule HDAC inhibitors (AID 1259364).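 Further: wild-type HCT-116 cells with endogenous class I/II HDAC activity; top concentration of the series differs between compounds; nearly all actives have a fitted effect of over 45% in size.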 In outline:
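Read-out: luminescence of HDAC-Glo I/II reagent, 30 min RT, reflecting class I/II deacetylase activity in whole HCT-116 cells pre-exposed 2 h to DMSO-dissolved compounds.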

The nature of experiment [4]: qHTS assay to identify small molecule HDAC inhibitors - cell viability counter screen (AID 1259365). Further: series mostly up to about 92 µM; nearly all actives have a fitted effect of over 50% in size. The method, boiled down:
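Wild-type HCT-116 cells were seeded at 1,500 per well, incubated overnight at 37 C, then exposed to compounds in DMSO for 2hr. Viability was read by CellTiter-Glo luminescence after 30min at room temperature.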

The nature of experiment [5]: qHTS assay to identify small molecule agonists of the sonic hedgehog signaling (Shh) pathway - cell viability counter screen (AID 1259366). Further: nearly all actives have a fitted effect of over 50% in size. Further: potency means the concentration at half of the fitted maximal effect. In outline: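 NIH/3T3-derived 3T3 Gli1-Luc cells (stable Gli1-responsive firefly luciferase reporter) were seeded, rested 4 hr at 37 C/5% CO2, then exposed to compounds in DMSO for 24 hr; viability was read by CellTiter-Fluor fluorescence in the same wells.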

The nature of experiment [6]: qHTS assay to identify small molecule agonists of the sonic hedgehog signaling (Shh) pathway (AID 1259368; calls by dose curve; further: series mostly up to about 92 µM; nearly all actives have a fitted effect of over 15% in size). In outline: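 A Gli1 transcriptional response element controlled firefly luciferase in 3T3Gli1-Luc cells. Compounds and a positive control were added 4 hr after plating, and cells were incubated a further 24 hr at 37 C before luminescence detection.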
A short description of experiment [7]: qHTS assay to identify small molecule antagonists of the sonic hedgehog signaling (Shh) pathway (AID 1259369; calls by dose curve; further: nearly all actives have a fitted effect of over 45% in size; further: potency means the concentration at half of the fitted maximal effect). In outline: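 For antagonist detection, the reporter line received test compounds together with conditioned medium, incubated 24hr at 37 C, 5% CO2, then luminescence was recorded following 30min room-temperature luciferase reagent incubation.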
Experiment [8] in a line: qHTS assay to identify small molecule agonists of the estrogen receptor beta (ER-beta) signaling pathway - cell viability counter screen (AID 1259380). Further: potency means the concentration at half of the fitted maximal effect; nearly all actives have a fitted effect of over 30% in size. The method, boiled down: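 CellTiter-Glo read, 30 min RT, same wells as bla assay; cells ER-beta-UAS-bla HEK293T; 16 hr compound, 37C; medium 2% charcoal-stripped FBS.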
In experiment [9] the target is Androgen receptor (Homo sapiens) (UniProt P10275). The experiment in a line: qHTS assay to identify small molecule agonists of the androgen receptor (AR) signaling pathway in the presence of an antagonist (AID 1259381; calls by dose curve; further: nearly all actives have a fitted effect of over 15% in size). In outline: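 Test compounds at 15 concentrations were incubated for 16hr with MDA-kb2 reporter cells in presence of 3.0uM nilutamide (final). Signal: ONE-Glo luciferase luminescence.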

Experiment [10] in a line: qHTS assay to identify small molecule antagonists of the estrogen receptor beta (ER-beta) signaling pathway - cell viability counter screen (AID 1259382). Further: nearly all actives have a fitted effect of over 55% in size. Further: potency means the concentration at half of the fitted maximal effect. In outline:
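In this multiplexed counter screen, cells were seeded at 2,000 per well in medium with 2% charcoal-stripped FBS and incubated 6 hr before compound and 1nM final E2 were added. Sixteen hours later, ATP-based luminescence reported viability.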

Experiment [11] addresses Estrogen receptor (Homo sapiens) (UniProt P03372). The experiment in a line: qHTS assay to identify small molecule agonists of the estrogen receptor alpha (ER-alpha) signaling pathway in the presence of an antagonist (AID 1259383; calls by dose curve; further: top concentration of the series differs between compounds; nearly all actives have a fitted effect of over 15% in size). The method, boiled down:
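Stably transfected VM7Luc4E2 reporter cells, kept 5 days in charcoal-stripped serum, received ICI-182,780 at 10.0nM final before compound addition. Following 22hr incubation at 37C and 5% CO2, luciferase signal was read by luminescence.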

Experiment [12] can be described thus: qHTS assay to identify small molecule antagonists of the sonic hedgehog signaling (Shh) pathway - cell viability counter screen (AID 1259367). Further: nearly all actives have a fitted effect of over 55% in size. Further: potency means the concentration at half of the fitted maximal effect. The method, boiled down:
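NIH/3T3-derived Gli1-Luc reporter cells, 2,000/well, plated 4 hr before compound addition, then stimulated with conditioned medium for 24 hr at 37C. Viability measured in the same wells by CellTiter-Fluor fluorescence, reagent added at 23 hr for 1 hr.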

The target in experiment [13] is Estrogen receptor beta (Homo sapiens) (UniProt Q92731). Kind of experiment: qHTS assay to identify small molecule agonists of the estrogen receptor beta (ER-beta) signaling pathway (AID 1259377; active means well fitted activation curve with a large enough effect in the signal ratio in the repeat runs, not every such curve was filed as active; the % refers to the signal ratio). In outline: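 ER-beta-UAS-bla HEK293T (GripTite) cells carrying a UAS-driven beta-lactamase reporter, in medium with 2% charcoal-stripped FBS, were exposed to compounds for 16 hr at 37C; LiveBLAzer B/G FRET substrate was then added and fluorescence read after 2 hours at room temperature.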

Experiment [14] is described as follows: qHTS assay to identify small molecule agonists of the androgen receptor (AR) signaling pathway in the presence of an antagonist - cell viability counter screen (AID 1259379).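 Further: MDA-kb2 human breast cancer cells carrying an MMTV luciferase reporter; series mostly up to about 92 µM; nearly all actives have a fitted effect of over 25% in size.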 In outline:
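Seed MDA-kb2 at 3,000 cells/well; incubate 5 hr, 37C, 0% CO2. Add nilutamide to 3.0uM final, then pin compounds at 15 concentrations. Incubate 16 hr. Add CellTiter-Fluor at 15 hr, read fluorescence after 1 hr.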

A short description of experiment [15]: qHTS assay to identify small molecule agonists or antagonists of the thyroid stimulating hormone receptor (TSHR) signaling pathway - wild type cell line counter screen (AID 1259384; calls by dose curve). In outline: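 Wild-type Hek293 cells, 800/well, 18 h at 37C, then compound with Ro20-1724 for 30 min RT. cAMP by HTRF (cAMP-d2/anti-cAMP cryptate), 1 h RT, fluorescence read. 15 concentrations, triplicates.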

Experiment [16] has as its target Thyrotropin receptor (Homo sapiens) (UniProt P16473). Kind of experiment: qHTS assay to identify small molecule antagonists of the thyroid stimulating hormone receptor (TSHR) signaling pathway (AID 1259385; calls by dose curve; further: nearly all actives have a fitted effect of over 20% in size). The method, boiled down:
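TSHR-HEK293 cells (800/well) plated 18 h, then compounds with Ro20-1724 and TSH at 1.5 ng/mL final, 30 min at room temperature. cAMP quantified by HTRF (cAMP-d2/anti-cAMP-cryptate, 1 h); 15 concentrations in triplicate.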

Experiment [17] in a line: qHTS assay to identify small molecule agonists of the estrogen receptor alpha (ER-alpha) signaling pathway in the presence of an antagonist - cell viability counter screen (AID 1259386).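 Further: cells exposed to compounds for 22 h at 37 °C before the viability read; nearly all actives have a fitted effect of over 30% in size.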 Further: potency means the concentration at half of the fitted maximal effect. The method, boiled down:
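Viability counter screen using VM7Luc4E2 (full-length ER-alpha, four ERE-luciferase). The cells were treated with compounds alongside ICI-182,780 10.0nM for 22hr, and live-cell protease fluorescence was quantified with CellTiter-Fluor.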

Experiment [18] can be described thus: qHTS assay to identify small molecule phospholipidosis (PLD) inducers (AID 1259344; active means well fitted curve in the direction sought with a large enough effect; an effect the other way counts as inactive or inconclusive; further: potency means the concentration at half of the fitted maximal effect). The method, boiled down: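 HepG2 cells, 900/well, treated with compound plus LipidTOX Red for 24 h at 37 C; amiodarone positive and DMSO negative controls. Fixed with paraformaldehyde/Hoechst, then high-content imaging scored LipidTOX pit count and integrated intensity per well and per cell.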

The target of experiment [19] is Estrogen receptor beta (Homo sapiens) (UniProt Q92731). Kind of experiment: qHTS assay to identify small molecule antagonists of the estrogen receptor beta (ER-beta) signaling pathway (AID 1259378; active means well fitted inhibition curve with a large enough effect in the signal ratio in the repeat runs, not every such curve was filed as active; the % refers to the signal ratio; further: potency means the concentration at half of the fitted maximal effect). The method, boiled down:
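ER-beta-UAS-bla HEK293T cells in 2% charcoal-stripped FBS medium treated with compound plus 1nM final 17-beta-estradiol for 16 hr at 37C. Beta-lactamase reporter read by FRET substrate fluorescence after 2 hours at room temperature.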

Experiment [20] concerns the target Progesterone receptor (Homo sapiens) (UniProt P06401). Kind of experiment: qHTS assay to identify small molecule agonists of the progesterone receptor (PR) signaling pathway (AID 1346784; calls by dose curve; further: nearly all actives have a fitted effect of over 30% in size). The method, boiled down: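 PR-UAS-bla HEK 293T cells carrying a UAS-driven beta-lactamase reporter were seeded in medium with 2% charcoal-stripped FBS, preincubated 6 hr at 37C, then exposed to compounds in DMSO for 16 hr; agonism was read by LiveBLAzer B/G FRET fluorescence.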

The structures appear in SMILES notation. Results filed as inconclusive are left out. Activity calls are given as the source filed them. Unless noted, the call rests on the fitted dose curve; in most records, active means well fitted curve in the direction sought with a large enough effect in the repeat runs; inconclusive means weak or mixed curves; inactive means no such curve, though single readings can be large; an effect the other way counts as inactive or inconclusive.

Sequence of Thyrotropin receptor (Homo sapiens) (P16473 whole entry, looked up): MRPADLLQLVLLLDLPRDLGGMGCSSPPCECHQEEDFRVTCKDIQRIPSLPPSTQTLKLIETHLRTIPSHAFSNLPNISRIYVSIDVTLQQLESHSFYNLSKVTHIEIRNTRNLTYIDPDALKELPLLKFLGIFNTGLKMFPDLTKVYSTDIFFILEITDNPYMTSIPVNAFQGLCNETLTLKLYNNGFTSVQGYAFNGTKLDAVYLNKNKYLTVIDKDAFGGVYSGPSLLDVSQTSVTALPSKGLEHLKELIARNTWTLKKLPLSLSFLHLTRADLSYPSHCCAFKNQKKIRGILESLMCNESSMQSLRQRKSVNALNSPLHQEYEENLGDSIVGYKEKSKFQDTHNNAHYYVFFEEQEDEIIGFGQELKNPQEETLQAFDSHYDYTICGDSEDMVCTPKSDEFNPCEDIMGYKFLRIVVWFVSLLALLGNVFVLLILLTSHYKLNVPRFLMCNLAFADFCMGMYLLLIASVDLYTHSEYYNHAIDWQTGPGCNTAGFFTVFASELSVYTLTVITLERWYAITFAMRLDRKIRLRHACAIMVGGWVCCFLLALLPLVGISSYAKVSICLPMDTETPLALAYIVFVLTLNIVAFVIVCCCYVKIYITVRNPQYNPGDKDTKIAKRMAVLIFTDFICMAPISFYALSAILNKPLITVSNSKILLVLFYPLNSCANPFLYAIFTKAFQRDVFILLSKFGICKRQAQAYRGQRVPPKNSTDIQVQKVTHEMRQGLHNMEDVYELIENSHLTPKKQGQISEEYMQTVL
Sequence of Androgen receptor (Homo sapiens) (P10275 whole entry, looked up): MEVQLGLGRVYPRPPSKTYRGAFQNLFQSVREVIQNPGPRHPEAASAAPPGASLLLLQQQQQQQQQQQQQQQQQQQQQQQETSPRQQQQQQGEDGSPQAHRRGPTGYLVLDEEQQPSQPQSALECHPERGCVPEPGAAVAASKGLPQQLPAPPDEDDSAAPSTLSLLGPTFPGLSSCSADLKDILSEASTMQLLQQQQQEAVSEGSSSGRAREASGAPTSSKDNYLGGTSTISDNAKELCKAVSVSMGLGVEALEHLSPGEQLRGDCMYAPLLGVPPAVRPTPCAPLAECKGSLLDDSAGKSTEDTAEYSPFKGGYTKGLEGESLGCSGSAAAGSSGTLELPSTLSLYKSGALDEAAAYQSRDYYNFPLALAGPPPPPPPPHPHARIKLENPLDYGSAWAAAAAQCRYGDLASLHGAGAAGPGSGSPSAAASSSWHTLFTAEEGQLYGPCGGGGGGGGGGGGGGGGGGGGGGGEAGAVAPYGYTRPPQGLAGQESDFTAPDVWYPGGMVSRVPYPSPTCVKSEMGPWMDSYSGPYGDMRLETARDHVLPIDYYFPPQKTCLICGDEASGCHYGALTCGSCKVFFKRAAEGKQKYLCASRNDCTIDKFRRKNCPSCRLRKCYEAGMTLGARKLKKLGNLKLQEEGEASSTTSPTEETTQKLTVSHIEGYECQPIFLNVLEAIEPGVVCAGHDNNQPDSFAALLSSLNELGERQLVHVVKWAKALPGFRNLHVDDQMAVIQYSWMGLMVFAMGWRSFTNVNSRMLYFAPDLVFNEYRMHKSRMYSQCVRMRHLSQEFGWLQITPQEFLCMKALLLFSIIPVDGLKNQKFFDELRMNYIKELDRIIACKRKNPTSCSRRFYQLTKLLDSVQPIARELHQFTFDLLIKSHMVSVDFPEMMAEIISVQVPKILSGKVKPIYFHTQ
Sequence of Estrogen receptor (Homo sapiens) (P03372 whole entry, looked up): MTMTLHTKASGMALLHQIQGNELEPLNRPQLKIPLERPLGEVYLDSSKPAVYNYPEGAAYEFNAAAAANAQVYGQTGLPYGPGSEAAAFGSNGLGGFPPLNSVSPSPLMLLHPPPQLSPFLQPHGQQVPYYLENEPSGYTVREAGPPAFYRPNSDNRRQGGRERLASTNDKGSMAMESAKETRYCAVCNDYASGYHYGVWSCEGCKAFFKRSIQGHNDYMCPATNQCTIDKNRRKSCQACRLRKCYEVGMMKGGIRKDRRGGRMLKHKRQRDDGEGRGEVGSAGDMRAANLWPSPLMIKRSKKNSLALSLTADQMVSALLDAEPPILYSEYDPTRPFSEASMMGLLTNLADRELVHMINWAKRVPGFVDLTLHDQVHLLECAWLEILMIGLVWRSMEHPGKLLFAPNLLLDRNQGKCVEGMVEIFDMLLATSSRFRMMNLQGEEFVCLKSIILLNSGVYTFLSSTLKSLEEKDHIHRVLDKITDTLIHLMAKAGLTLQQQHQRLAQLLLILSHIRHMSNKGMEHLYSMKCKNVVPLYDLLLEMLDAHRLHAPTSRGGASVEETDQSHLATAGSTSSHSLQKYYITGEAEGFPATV
Sequence of Estrogen receptor beta (Homo sapiens) (Q92731 whole entry, looked up): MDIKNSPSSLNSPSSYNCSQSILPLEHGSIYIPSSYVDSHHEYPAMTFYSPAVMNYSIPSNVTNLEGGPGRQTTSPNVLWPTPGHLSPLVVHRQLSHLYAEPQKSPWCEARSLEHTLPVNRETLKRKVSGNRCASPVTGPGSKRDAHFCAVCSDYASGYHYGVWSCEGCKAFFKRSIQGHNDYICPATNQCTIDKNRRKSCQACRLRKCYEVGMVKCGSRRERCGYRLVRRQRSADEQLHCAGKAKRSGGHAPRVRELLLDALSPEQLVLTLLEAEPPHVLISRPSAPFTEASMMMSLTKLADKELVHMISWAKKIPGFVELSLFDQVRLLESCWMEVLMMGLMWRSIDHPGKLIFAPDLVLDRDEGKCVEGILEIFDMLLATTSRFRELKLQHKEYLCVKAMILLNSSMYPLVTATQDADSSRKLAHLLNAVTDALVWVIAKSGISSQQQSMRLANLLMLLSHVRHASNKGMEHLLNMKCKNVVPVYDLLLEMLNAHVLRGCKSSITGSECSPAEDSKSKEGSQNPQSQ
Sequence of Progesterone receptor (Homo sapiens) (P06401 whole entry, looked up): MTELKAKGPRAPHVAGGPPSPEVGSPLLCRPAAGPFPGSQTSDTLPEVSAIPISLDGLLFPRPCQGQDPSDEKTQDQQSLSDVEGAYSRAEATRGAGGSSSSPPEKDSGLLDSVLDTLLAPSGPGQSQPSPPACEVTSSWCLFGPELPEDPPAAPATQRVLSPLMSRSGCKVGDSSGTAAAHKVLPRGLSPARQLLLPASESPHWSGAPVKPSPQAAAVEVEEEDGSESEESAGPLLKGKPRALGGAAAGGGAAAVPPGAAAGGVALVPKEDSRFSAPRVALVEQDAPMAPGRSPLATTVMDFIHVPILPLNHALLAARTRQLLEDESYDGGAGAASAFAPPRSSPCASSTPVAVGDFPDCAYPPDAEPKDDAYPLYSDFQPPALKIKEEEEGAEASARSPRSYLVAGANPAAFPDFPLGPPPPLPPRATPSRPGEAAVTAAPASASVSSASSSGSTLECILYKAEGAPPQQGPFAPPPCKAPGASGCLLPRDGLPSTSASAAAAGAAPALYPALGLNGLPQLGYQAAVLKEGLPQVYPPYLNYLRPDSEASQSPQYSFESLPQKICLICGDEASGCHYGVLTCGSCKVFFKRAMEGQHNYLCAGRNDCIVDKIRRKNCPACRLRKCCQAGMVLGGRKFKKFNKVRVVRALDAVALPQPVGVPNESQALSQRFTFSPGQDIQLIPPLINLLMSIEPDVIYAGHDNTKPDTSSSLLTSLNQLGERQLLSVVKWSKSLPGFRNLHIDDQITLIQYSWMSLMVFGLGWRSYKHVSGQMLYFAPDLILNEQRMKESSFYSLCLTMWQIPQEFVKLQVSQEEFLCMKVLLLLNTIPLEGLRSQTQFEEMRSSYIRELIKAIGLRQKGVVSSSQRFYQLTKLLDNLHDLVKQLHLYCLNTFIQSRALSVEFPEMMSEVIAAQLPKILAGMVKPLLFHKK

As to `Oc1ccc(C2(c3ccc(O)cc3)CC3CC2C2CCCC32)cc1` (centres undefined), the Potency is 52.3 µM (active) in [1]; 0.117 µM (active) in [2]; 58.7 µM (active) in experiment [5]; 20.8 µM (active) in [7]; 26.2 µM (active) in experiment [8]; 26.2 µM (active) in [10]. Moreover, the Potency result in experiment [3], in experiment [4], in experiment [6], in experiment [9] and in experiment [11] was “inactive” throughout.
`Cc1cc(O)c(Cl)c(C)c1Cl`: the Potency result in [1], in experiment [2], in experiment [3], in [4], in [6] and in experiment [7] was “inactive” in each case. Also, the Potency entry in [13], in experiment [14], in experiment [9], in experiment [10], in [11] and in [16] was “inactive” throughout. For the same molecule, the Potency result in [17] is “inactive”. Further, the Potency in [12] was 24.3 µM (active). In addition, the molecule was classed as inactive in experiment [15].
On to `CC(C)(C)CC(C)(C)c1ccc(O)c(Cc2ccc(Cl)cc2Cl)c1`, for which the Potency was 29.8 µM (active) in experiment [1]; 33.5 µM (active) in [2]; 11.9 µM (active) in [8]; 29.8 µM (active) in experiment [10]; 29.8 µM (active) in experiment [17]. In addition, the Potency entry in [18], in [6], in experiment [9], in experiment [11] and in experiment [16] was “inactive” in each case. Further, in [15], the molecule was called inactive.
On to `CC(C)=CCOc1ccc(/C=C/C(=O)c2ccc(OCC=C(C)C)cc2OCC(=O)O)cc1`, for which the Potency result in [1], in experiment [2], in experiment [18], in experiment [3], in experiment [4] and in [5] was “inactive” in each case. The Potency result in experiment [12], in [6], in [7], in [14], in experiment [9] and in [11] was “inactive” each time. In addition, the Potency entry in experiment [16] and in experiment [17] was “inactive” in each case. The Potency in experiment [8] was 5.96 µM (active). For the same molecule, the molecule was called inactive in experiment [15].
As to `OCCN1CCN(CC/C=C2/c3ccccc3Sc3ccc(C(F)(F)F)cc32)CC1`, the Potency in [1] was 26.6 µM (active); in [18] it was 10 µM (active); in [5], 21.1 µM (active); in experiment [19], 11.9 µM (active); in [8], 21.1 µM (active); in experiment [10], 26.6 µM (active). For the same molecule, the Potency result in experiment [2], in experiment [3], in experiment [4], in experiment [12], in [6] and in [13] was “inactive” each time. The Potency entry in experiment [9], in experiment [11], in experiment [16] and in experiment [17] was “inactive” in each case. The molecule was classed as inactive in [15].
Regarding `Cc1cc(O)c2ccccc2c1O`, the Potency is 11.9 µM (active) in [1]; 13.3 µM (active) in experiment [2]; 5.31 µM (active) in experiment [5]; 13.3 µM (active) in experiment [12]; 13.3 µM (active) in experiment [7]; 13.3 µM (active) in experiment [8]. Moreover, the Potency in experiment [10] is 23.7 µM (active); in experiment [17], 29.8 µM (active). Moreover, the Potency result in experiment [18], in experiment [6], in experiment [9] and in experiment [11] was “inactive” each time. The molecule was called inactive in [15].
Turning to `O=C(Oc1ccccc1)c1ccccc1C(=O)Oc1ccccc1`, the Potency is 54.5 µM (active) in [1] and 48.6 µM (active) in [19]. For the same molecule, the Potency result in experiment [2], in [3], in [4], in experiment [12], in [6] and in [9] was “inactive” each time. The Potency entry in experiment [10], in experiment [17] and in experiment [20] was “inactive” in each case.
